# Data as given in PubChem BioAssay AID1053126 (Broad Institute, 2014).
# Entries with a potency or affinity are not part of this list. Values without a mark were called inactive.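 The calls were made as follows: active = cell killing with a fitted half-effect concentration at or below twice the top valid dose; inconclusive = flat curve with 30 to 70 percent drop, or poor fit; inactive = the rest.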
# Experiment: viability loss in HEK293T kidney cells – cell-based, ATP luminescence, cherry-pick, set 6, cytotoxicity control, dose response (AID 1053126);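 also: 0% = neutral control wells and -100% = mitoxantrone 10 µM positive control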
# Settings: CellTiter-Glo ATP luminescence, 72 h; series mostly up to 26 µM; activity change, negative = cytotoxicity: at the top concentration
row,Compound,"activity change, negative = cytotoxicity"
1,N#C/C(=C\c1ccco1)C(=O)Nc1cccc2ncccc12,6.1%
2,O=C1CCc2cc(S(=O)(=O)NC(Cc3ccccc3)C(=O)NCCC3=CCCCC3)ccc2N1 (stereo not drawn),8.41%
3,CC(C)CCn1c(CN2CC(C)OC(C)C2)nc2c1c(=O)n(C)c(=O)n2C (stereo not drawn),2.88%
4,COc1cccc2c(=O)c3c(cnn3C)n(C)c12,-2.97%
5,CCN(c1ccccc1)S(=O)(=O)c1ccc(OC)c(NC(=O)CN(C)C)c1,-19%
6,CCCCn1nc(NC(=O)c2cccs2)c2cc3cc(OC)ccc3nc21,-8% [at 12 µM]
7,CCOC(=O)c1cc2c(=O)n3ccccc3nc2n(CCCOC)c1=NC(=O)c1ccncc1,-4.62%
8,CCOc1ccc(NC(=O)CN(C)C(=O)CCCNC(=O)c2ccc(Cl)cc2)cc1OCC,-10.1%
9,Cc1cc(CNC(=O)c2ccc3c(c2)OCO3)c2ccccc2n1,-7.76%
10,CCOC(=O)C1=CN(CC2CCCO2)C=C(C(=O)OCC)C1c1ccccc1C(F)(F)F (stereo not drawn),-8.62%
11,Cc1ccc(-n2c(C)cc(/C=N/NC(=O)Cn3c4ccccc4c(=O)c4ccccc43)c2C)cc1,23.8%
12,CCOC(=O)c1cc2c(=O)n3cccc(C)c3nc2n(CC(C)C)c1=NC(=O)c1ccco1,-0.128%
13,CSC1=NSC2=NC(=O)/C(=C/c3coc4ccc(O)cc4c3=O)C(=N)N12,-22.3%
14,C/C(=N\NC(=O)CC#N)c1cc2ccc(O)cc2oc1=O,12.9%
15,COC(=O)C1=CN(Cc2ccc(OC)c(OC)c2)C=C(C(=O)OC)C1c1cccc(F)c1,-13.2%
16,CC(C)OCCCn1c(=N)c(C(N)=S)cc2c(=O)n3ccccc3nc21,-7.35%
17,COc1ccccc1/C=N/Nc1nc(C)cc(=O)[nH]1,-8.08%
18,Nc1ccc2nc(-c3ccccc3)cnc2c1,-5.63%
19,N#Cc1c(NCCCO)nc(NCc2ccccc2)c2c1CCN(Cc1ccccc1)C2,-9.15%

row,Compound,"activity change, negative = cytotoxicity"
1,CCn1c(=NC(=O)CSC(C)=O)sc2cc(OC)ccc21,-9.23%
2,Cn1cnc(S(=O)(=O)Nc2ccc(OC(F)(F)F)cc2)c1,16.4%
3,COc1ccc(NC(=O)C2CCC(CNS(=O)(=O)c3cccs3)CC2)cc1 (stereo not drawn),-11.5%
4,COCCNC(=O)c1cc2c(=O)n3cccc(C)c3nc2n(Cc2ccncc2)c1=N,-15.1%
5,Cc1c(C(=O)NCc2cccc([N+](=O)[O-])c2)sc(=O)n1Cc1cccc(F)c1,-15.5%
6,O=c1[nH]c(Nc2ccccc2Cl)cc2ccccc12,56.3%
7,Cc1nc(CCNC(=O)Cc2ccc(Cl)cc2)cs1,-7.6%
8,CCC(=O)N1C(C(=O)NCc2ccc(OC)cc2)CSC1c1ccc(OC)cc1 (stereo not drawn),-13.7%
9,CSc1ccc(Cl)c(C(=O)N2CCOc3ccccc32)c1,-3.33%
10,COc1ccc(C2CC(c3cccs3)=NN2c2nc(C)c(C(C)=O)s2)cc1OC (stereo not drawn),82.2%
11,O=C(c1cccc(Cl)c1)N1CCC(=O)N(C(COCc2ccccc2)Cc2ccccc2)CC1 (stereo not drawn),-9.17%
12,Cc1cccn2c(=O)c3cc(C#N)c(=NC(=O)c4cccs4)n(CC(C)C)c3nc12,-4.41%
13,CCc1cccc(OC2OC(CO)C(O)C(O)C2NC(C)=O)c1 (stereo not drawn),-15.4%
14,CN1c2ccc(Cl)cc2C(=O)NC1C1CC=CCC1 (stereo not drawn),5.93%
15,CCn1c2ccccc2c(=O)c2ccccc21,-13.3%
16,Clc1cccc(CN2CCN(Cc3nc(CCc4ccccc4)no3)CC2)c1,-15.3%
17,CC1CC(C)CN(CCCNC(=O)CCC(=O)N2CC(C)Oc3ccccc32)C1 (stereo not drawn),9.39%
18,Cc1ccc(C(=O)OCC(=O)Nc2c(C)nn(-c3ccccc3)c2C)c(O)c1,25.2%
19,CCc1ccccc1S(=O)(=O)Cc1ccc(C(=O)N2CCN(c3ccccc3OC)CC2)o1,-6.49%
